Each structure is given as a SMILES string. Values without a mark were called inactive. Records with an inconclusive call do not appear. Active and inactive are the calls of the source. Unless noted, calls come from the whole dose curve; as a rule, active = well fitted curve in the direction sought with a large enough effect; inconclusive = small, poorly fitted or top-dose-only effect, or another doubt; inactive = no such curve, though single readings can be large; an effect the other way counts as inactive or inconclusive.

This passage reports Potency and max response results from PubChem BioAssay (NCATS).

Assay [1] has as its target T1, Hexokinase-4 (Homo sapiens) + Glucokinase regulatory protein (Homo sapiens) (UniProt P35557+Q14397). Description: qHTS assay for inhibitors of recombinant human GCK-GKRP interaction: Diaphorase-coupled assay (AID 743205). To be noted: G6PDH/diaphorase resorufin fluorescence; series mostly up to 57.5 µM. The procedure, abridged:
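GST-GCK (10 nM) with FLAG-GKRP (10 nM), 5 mM glucose and 0.4 mM ATP in pH 7.6 Hepes; compounds preincubated 20 min with substrate. G6PDH/diaphorase coupling converts resazurin to resorufin, read kinetically (ex 525/em 590 nm) for 30 min.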

The target in assay [2] is T1, Hexokinase-4 (Homo sapiens) + Glucokinase regulatory protein (Homo sapiens). Description: qHTS assay for inhibitors of recombinant human GCK-GKRP interaction: ADP-Glo assay (AID 743206).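 Note: plate controls were DMSO plus enzyme for no effect and no enzyme for full effect.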 To be noted: ADP-Glo luminescence, 60 min; series mostly up to 76.9 µM. The procedure, abridged: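 Pin-transferred compounds meet a 15 nM GST-GCK/15 nM FLAG-GKRP/2 uM S6P mix (dispense concentrations). ATP is then added to 0.4 mM final with 5 mM glucose, and the reaction runs 60 min at room temperature. ADP is quantified luminescently.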

Assay [3] has the same target. Description: qHTS assay for inhibitors of recombinant human GCK-GKRP interaction: HTRF assay (AID 743207).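 Note: 0% = DMSO with GCK present and -100% = DMSO wells lacking GCK.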 Conditions: recombinant GCK-GKRP HTRF binding, 60 min, with sorbitol-6-phosphate; series mostly up to 57.5 µM. In a few lines: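 GST-GCK and FLAG-GKRP (5 nM each) were combined with 2 uM S6P in pH 7.1 Hepes/MgCl2/KCl/DTT buffer, then compound and anti-FLAG XL665/anti-GST K antibodies were added. After 60 min at room temperature, HTRF 665/615 nm emission was read.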

The nature of assay [4]: qHTS assay for measurement of the activity of small molecule inhibitors on Zika virus induced Caspase-3 activity in human iPSC derived neural progenitor cells (hNPCs) (AID 1224857). Note: % of control where 0% means no effect; nearly all actives have a fitted effect of over 65% in size. Conditions: hNPCs ZIKV-induced caspase-3/7, Caspase-Glo luminescence, 6 h; series mostly up to 45.7 µM. The procedure, abridged: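 Quantitative HTS format: human iPSC neural progenitors, 1 h compound pretreatment, ZIKV 2 FFU/cell for 6 h at 37 C. Percent inhibition derived from luminescent caspase-3/7 signal between uninfected and infected controls.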

Assay [5] in a line: Natriuretic polypeptide receptor (hNpr1) antagonism - Pilot counterscreen GloSensor control cell line (AID 1347045; calls by dose curve; note: potency is the fitted concentration of half-maximal effect). To be noted: HEK293 cGMP GloSensor cells, SNP-stimulated luminescence, 20 min; series mostly up to 38.3 µM. The procedure, abridged:
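Control counterscreen: luciferase cGMP-biosensor HEK293 cells (no Npr1) received compound for 30 min at room temperature after GloSensor substrate loading. Luminescence was measured before and 20 min after soluble guanylyl cyclase activation by 50 uM nitroprusside.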

Assay [6] addresses Atrial natriuretic peptide receptor 1 (Homo sapiens) (UniProt P16066). Description: Natriuretic polypeptide receptor (hNpr1) antagonism - Pilot screen (AID 1347049; calls by dose curve;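 note: agonist-evoked cGMP luminescence read 20 min after hNppA addition; % is set by controls: 0 for no effect and ±100 for the full control effect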). To be noted: hNpr1 cells, antagonist mode cGMP read-out; series mostly up to 57.5 µM. The procedure, abridged: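 cGMP-sensor HEK293/hNpr1 cells, 1500/well, plated overnight at 37C. 2% GloSensor reagent, 2 h RT. Compound (23 nL pin transfer) 30 min RT, baseline luminescence pre-read. 0.1 nM hNppA, 20 min RT, post-read.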

Assay [7] has as its target Atrial natriuretic peptide receptor 2 (Homo sapiens) (UniProt P20594). Description: Natriuretic polypeptide receptor (hNpr2) antagonism - Pilot subtype selectivity assay (AID 1347050; calls by dose curve; note: potency is the fitted concentration of half-maximal effect). Conditions: NPR2-expressing cells, cGMP antagonist-mode read-out; series mostly up to 38.3 µM. The procedure, abridged: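 Luminescence from a genetically encoded cGMP luciferase biosensor in hNpr2-expressing HEK293 cells is read before and 20 min after adding 1 nM hNppC. Test compounds, in interplate 1:5 titrations, are added 30-50 min ahead of the agonist.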

Assay [8] is described as follows: qHTS Assay for Identifying Gametocytocidal Compounds (AID 743244).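 Note: % is set by controls: 0 for no effect and ±100 for the full control effect; actives lower the fluorescent signal which means gametocytes are killed.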 Conditions: P. falciparum 3D7 stage III-V gametocytes, alamarBlue, 72 h; max response: active compounds read low. In a few lines:
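A resazurin-based viability read-out was applied to mature P. falciparum gametocytes: 72 h compound treatment, then 24 h dye incubation, with falling fluorescence signalling gametocytocidal effect.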

Sequence of Atrial natriuretic peptide receptor 1 (Homo sapiens) (P16066 whole entry, looked up): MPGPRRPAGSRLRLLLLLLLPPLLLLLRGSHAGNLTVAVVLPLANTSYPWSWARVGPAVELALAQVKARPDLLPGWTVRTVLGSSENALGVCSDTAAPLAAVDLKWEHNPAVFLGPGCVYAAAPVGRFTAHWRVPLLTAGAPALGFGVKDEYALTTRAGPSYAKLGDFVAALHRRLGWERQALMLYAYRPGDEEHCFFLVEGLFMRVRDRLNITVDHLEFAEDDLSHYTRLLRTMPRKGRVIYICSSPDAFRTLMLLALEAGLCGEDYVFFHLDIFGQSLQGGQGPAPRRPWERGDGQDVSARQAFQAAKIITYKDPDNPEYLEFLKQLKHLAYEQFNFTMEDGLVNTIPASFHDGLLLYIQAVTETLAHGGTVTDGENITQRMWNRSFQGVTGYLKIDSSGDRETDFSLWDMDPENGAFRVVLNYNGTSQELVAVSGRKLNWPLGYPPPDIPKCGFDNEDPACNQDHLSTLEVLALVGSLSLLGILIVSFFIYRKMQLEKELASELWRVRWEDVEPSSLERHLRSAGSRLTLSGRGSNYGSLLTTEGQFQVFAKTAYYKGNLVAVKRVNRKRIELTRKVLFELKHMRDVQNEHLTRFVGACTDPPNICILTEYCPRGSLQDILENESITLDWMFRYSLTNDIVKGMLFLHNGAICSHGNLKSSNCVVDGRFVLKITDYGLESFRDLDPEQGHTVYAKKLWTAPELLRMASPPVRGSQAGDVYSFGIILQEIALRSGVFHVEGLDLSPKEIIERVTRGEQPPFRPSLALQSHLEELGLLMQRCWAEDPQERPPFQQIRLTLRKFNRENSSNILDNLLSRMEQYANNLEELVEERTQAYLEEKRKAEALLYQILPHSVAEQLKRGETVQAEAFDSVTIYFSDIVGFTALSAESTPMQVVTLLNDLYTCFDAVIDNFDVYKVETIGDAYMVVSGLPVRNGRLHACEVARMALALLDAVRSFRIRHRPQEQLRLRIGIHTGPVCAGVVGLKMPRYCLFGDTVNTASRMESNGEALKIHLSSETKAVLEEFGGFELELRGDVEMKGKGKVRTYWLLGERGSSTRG
T1 sequence (P35557 whole entry, looked up): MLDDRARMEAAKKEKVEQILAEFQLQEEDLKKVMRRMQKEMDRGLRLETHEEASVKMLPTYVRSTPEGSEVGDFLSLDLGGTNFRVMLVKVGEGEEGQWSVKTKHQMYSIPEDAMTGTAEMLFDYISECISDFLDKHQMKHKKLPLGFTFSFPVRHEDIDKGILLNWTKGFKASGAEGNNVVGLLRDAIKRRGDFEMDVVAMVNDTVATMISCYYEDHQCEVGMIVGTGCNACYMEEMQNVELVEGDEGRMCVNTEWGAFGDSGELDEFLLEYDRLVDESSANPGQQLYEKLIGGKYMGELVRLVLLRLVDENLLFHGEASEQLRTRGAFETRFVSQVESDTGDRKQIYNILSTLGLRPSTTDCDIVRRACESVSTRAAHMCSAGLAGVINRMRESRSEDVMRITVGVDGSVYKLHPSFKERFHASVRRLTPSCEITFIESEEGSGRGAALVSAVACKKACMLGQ
T1 sequence (Q14397 whole entry, looked up): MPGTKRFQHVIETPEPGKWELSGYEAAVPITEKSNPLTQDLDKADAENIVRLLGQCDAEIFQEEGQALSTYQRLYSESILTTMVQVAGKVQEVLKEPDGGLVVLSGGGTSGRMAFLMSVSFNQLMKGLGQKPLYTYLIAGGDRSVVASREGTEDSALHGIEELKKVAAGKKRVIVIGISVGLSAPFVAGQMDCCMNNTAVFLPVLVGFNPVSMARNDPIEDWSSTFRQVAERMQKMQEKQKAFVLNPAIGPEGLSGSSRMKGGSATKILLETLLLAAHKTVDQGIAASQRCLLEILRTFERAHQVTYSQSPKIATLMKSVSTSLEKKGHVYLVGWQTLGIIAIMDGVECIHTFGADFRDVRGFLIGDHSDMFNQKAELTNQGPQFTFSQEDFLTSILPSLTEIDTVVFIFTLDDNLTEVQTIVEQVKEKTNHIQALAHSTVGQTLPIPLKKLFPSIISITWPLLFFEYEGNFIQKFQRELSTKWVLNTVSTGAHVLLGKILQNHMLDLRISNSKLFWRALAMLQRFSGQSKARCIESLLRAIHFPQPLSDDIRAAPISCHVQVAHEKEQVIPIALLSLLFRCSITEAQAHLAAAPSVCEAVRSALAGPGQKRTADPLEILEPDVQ
Sequence of Atrial natriuretic peptide receptor 2 (Homo sapiens) (P20594 whole entry, looked up): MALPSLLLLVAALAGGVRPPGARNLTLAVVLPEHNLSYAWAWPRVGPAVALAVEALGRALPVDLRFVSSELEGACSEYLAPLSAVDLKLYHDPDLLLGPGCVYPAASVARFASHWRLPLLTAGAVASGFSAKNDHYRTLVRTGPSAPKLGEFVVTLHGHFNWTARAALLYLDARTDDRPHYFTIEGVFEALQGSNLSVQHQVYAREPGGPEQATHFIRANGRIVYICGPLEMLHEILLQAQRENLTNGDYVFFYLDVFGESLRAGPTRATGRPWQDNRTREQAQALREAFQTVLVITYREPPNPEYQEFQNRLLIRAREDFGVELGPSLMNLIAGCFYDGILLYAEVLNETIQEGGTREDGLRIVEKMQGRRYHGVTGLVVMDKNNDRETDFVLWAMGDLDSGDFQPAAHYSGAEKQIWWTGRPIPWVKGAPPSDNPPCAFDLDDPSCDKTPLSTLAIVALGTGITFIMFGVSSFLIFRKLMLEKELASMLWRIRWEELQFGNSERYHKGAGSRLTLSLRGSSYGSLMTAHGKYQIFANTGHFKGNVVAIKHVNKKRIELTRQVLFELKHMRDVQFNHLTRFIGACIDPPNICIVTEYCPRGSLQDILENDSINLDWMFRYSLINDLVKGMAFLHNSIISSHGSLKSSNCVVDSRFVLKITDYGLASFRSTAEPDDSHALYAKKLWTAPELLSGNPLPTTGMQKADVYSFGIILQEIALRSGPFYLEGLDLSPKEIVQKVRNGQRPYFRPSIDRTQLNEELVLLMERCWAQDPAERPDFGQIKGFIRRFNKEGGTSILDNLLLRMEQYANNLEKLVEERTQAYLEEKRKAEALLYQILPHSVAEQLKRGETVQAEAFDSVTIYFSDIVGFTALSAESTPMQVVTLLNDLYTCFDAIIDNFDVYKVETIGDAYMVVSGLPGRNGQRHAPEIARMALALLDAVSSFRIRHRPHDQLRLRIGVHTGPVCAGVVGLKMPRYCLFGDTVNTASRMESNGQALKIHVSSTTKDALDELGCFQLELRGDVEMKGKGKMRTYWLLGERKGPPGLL

Take `c1ccc(CN2CCC3(CCCc4ccccc43)CC2)cc1`: the Potency entry in assay [1], in assay [2], in assay [3], in assay [4], in assay [5] and in assay [6] was “inactive” throughout. Besides, in assay [7], the Potency entry is “inactive”.

As to `N=C(N)SCCc1cnc[nH]1`, the Potency result in assay [1], in assay [2], in assay [3], in assay [4], in assay [5] and in assay [6] was “inactive” in each case. The Potency result in assay [7] was “inactive”.

Turning to `NC(N)=N[C@@H](CCC(=O)O)C(=O)O`, the Potency entry in assay [1], in assay [2], in assay [3], in assay [4], in assay [5] and in assay [6] was “inactive” in each case. Further, in assay [7], the Potency entry was “inactive”. In addition, the max response in assay [8] was -1.42%.

Take `CN[C@H](CC(=O)O)C(=O)O`: the Potency entry in assay [1], in assay [2], in assay [3], in assay [4], in assay [5] and in assay [6] was “inactive” in each case. Further, in assay [7], the Potency result was “inactive”. Further, in assay [8], the max response was 19.8%.

For `CN(CC[C@@H](Oc1ccc(C(F)(F)F)cc1)c1ccccc1)CC(=O)O`, the Potency entry in assay [1], in assay [2], in assay [3], in assay [4], in assay [5] and in assay [6] was “inactive” each time. Further, the Potency result in assay [7] is “inactive”. For the same compound, the max response in assay [8] was 25.4%.

Turning to `COc1ccc2c(c1)c(CC(=O)O)c(C)n2Cc1ccc(Cl)cc1`, the Potency entry in assay [1], in assay [2], in assay [3], in assay [4], in assay [5] and in assay [6] was “inactive” in each case. Also, the Potency result in assay [7] was “inactive”. For the same compound, the max response in assay [8] is -11.4%.

With `O=c1oc(Cl)c(Cl)c2ccccc12`, the Potency result in assay [1], in assay [2], in assay [3] and in assay [4] was “inactive” throughout. Also, the max response in assay [8] was 31%. Further, the Potency in assay [5] and in assay [7] was 13.1 µM (active) in each case.

As to `C=C1C(=O)O[C@@H]2[C@H]3O[C@]3(C)CCC=C(C)CC[C@@H]12`, the Potency entry in assay [1], in assay [2], in assay [3] and in assay [4] was “inactive” throughout. For the same compound, the Potency in assay [7] is 11.7 µM (active).

For the compound `COc1cc(N)c(Cl)cc1C(=O)OCCN1CCCCC1`, the Potency result in assay [1], in assay [2], in assay [3], in assay [4], in assay [5] and in assay [6] was “inactive” each time. For the same compound, the Potency result in assay [7] is “inactive”. The max response in assay [8] is 4.04%.

Take `CCCCCCN(CCCCCC)C(=O)Cc1c(-c2ccc(F)cc2)[nH]c2ccccc12`: the Potency result in assay [1], in assay [2], in assay [3], in assay [4], in assay [5] and in assay [6] was “inactive” each time. The Potency result in assay [7] was “inactive”.

On to `Nc1ccc(CCNc2ncnc3c2ncn3C2OC(CO)C(O)C2O)cc1` (stereo unspecified), for which the Potency entry in assay [1], in assay [2], in assay [3], in assay [4], in assay [5] and in assay [6] was “inactive” in each case. Moreover, the Potency entry in assay [7] was “inactive”. In addition, the max response in assay [8] was 12.3%.

Take `CNc1ncnc2c1ncn2[C@H]1C[C@H](OP(=O)(O)O)[C@@H](COP(=O)(O)O)O1`: the Potency result in assay [1], in assay [2], in assay [3], in assay [4], in assay [5] and in assay [6] was “inactive” each time. The Potency result in assay [7] is “inactive”. For the same compound, the max response in assay [8] is 21.7%.

For the compound `COc1cccc(OC)c1OCCNCC1CSc2ccccc2O1` (stereo unspecified), the Potency entry in assay [1], in assay [2], in assay [3], in assay [4], in assay [5] and in assay [7] was “inactive” each time. Further, the max response in assay [8] was 8.7%.

As to `C[C@@H](NCCc1ccc(O)cc1)[C@@H](O)c1ccc(O)cc1`, the Potency result in assay [1], in assay [2], in assay [3], in assay [4], in assay [5] and in assay [6] was “inactive” in each case. For the same compound, the Potency result in assay [7] is “inactive”. In assay [8], the max response is 2.62%.

Consider `CC(=O)N[C@@H](Cc1c[nH]c2ccccc12)C(=O)OCc1cc(C(F)(F)F)cc(C(F)(F)F)c1`, for which the Potency result in assay [1], in assay [2], in assay [3], in assay [4], in assay [6] and in assay [7] was “inactive” each time. Besides, the max response in assay [8] is 12%.
